From PubChem BioAssay
Most compounds without a hit are left out; they make up all but 3.5% or so of the library.
BoNT A protease – inhibitors of Botulinum neurotoxin A light chain protease; multiplex microsphere protease substrate cleavage, flow cytometry; inhibition, % at 10 µM; 360,000 tested, 0.17% active; note: plate controls were buffer without enzyme for full effect and enzyme alone for no effect
Anthrax LF prot – anthrax lethal factor protease inhibition | multiplex microsphere protease cleavage assay, LF | AID 588501 | 360,000 tested, 0.12% active | P15917 | inhibition, % at 10 µM; note: plate controls were buffer without enzyme for full effect and enzyme alone for no effect
Target sequence (P15917 whole entry, looked up): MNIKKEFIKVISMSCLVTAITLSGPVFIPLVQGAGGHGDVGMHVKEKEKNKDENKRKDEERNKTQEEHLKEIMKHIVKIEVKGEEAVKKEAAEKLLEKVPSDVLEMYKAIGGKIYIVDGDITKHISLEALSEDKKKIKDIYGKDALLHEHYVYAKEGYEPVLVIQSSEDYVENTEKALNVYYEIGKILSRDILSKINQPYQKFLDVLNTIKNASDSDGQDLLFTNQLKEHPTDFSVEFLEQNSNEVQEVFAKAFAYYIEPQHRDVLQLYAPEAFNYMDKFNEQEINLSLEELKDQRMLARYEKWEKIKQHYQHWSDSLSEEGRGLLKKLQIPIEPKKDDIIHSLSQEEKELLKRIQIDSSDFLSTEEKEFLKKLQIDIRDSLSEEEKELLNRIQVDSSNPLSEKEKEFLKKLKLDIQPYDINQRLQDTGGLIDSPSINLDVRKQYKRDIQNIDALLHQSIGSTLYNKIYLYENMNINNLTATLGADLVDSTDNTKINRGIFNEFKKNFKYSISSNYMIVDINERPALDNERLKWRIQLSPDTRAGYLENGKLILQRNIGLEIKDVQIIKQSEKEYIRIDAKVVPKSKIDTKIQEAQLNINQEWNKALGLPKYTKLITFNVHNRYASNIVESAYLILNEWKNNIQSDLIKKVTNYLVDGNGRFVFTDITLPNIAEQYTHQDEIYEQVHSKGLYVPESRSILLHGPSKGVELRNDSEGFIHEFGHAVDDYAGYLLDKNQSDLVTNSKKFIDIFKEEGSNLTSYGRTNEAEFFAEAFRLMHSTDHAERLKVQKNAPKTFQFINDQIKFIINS
Autofluor counter – flagged as autofluorescent in microsphere protease counterscreen; fluorescence intensity (test concentration not listed); compound autofluorescence counterscreen, microsphere flow cytometry; stronger effect = higher value; 360,000 tested, 3.1% active; AID 624483; in the data active = fluorescence intensity above about 16000; inconclusive = no clear call, values can overlap the other calls
Vc quorum ag – quorum light induction in luxS cqsA deficient V. cholerae. activation, % at 18.7 µM. V. cholerae BH1578 lux reporter, luminescence, 6 h. 350,000 tested, 0.16% active. AID 588436; in the data active = activation mostly above about 9.7%, no sharp cut-off; inconclusive = no clear call, values can overlap the other calls; inactive = mostly below about 3.7%
BoNT F protease – BoNT F light chain protease inhibition; Multiplex microsphere protease cleavage assay, flow cytometry; inhibition, % at 10 µM; 360,000 tested, 0.22% active; in the data active = inhibition above about 35%, passing the limit was not always enough; inconclusive = no clear call, values can overlap the other calls; note: plate controls were buffer without enzyme for full effect and enzyme alone for no effect
An asterisk follows results filed as active; i = inactive; ? = inconclusive; . = no result shown; + = active, no number. Cut-off read from the data, not from the text of the source, unless noted: active = inhibition above about 30%; inconclusive = no clear call, values can overlap the other calls; inactive = below that.

SMILES	BoNT A protease	Anthrax LF prot	Autofluor counter	Vc quorum ag	BoNT F protease
N#C/C(=C\c1ccc[nH]1)S(=O)(=O)c1ccccc1	-1.9	-2.5	16572*	-0.7	-5.0
CCCN(C(=O)COc1ccc(C(C)=O)cc1OC)C1CCS(=O)(=O)C1 (stereo not drawn)	0.8	-9.3	3657	-0.5	-3.1
CCNC(=S)N/N=C(\C)c1cccc([N+](=O)[O-])c1	-0.7	-0.1	2477	-3.0	-4.6
Cc1ccc(-c2nnn(CC(=O)N(CCCO)C(C(=O)NC3CCCC3)c3ccc(F)cc3)n2)o1 (stereo not drawn)	-0.4	-8.6	3824	-5.6	8.0
COc1ccc(NC(=O)Nc2ccc(F)cc2)c(C)c1	-0.5	-1.2	2639	-0.2	-5.1
CCC(C)(C)c1ccc(OCCN2C(=O)NC(C)(C)C2=O)cc1	1.4	-0.3	22180*	-12.5	1.9
CCN1CCCC1CN=Cc1c(O)n(-c2ccccc2)c(=O)c2ccccc12 (stereo not drawn)	?	3.8	27436*	i	3.8
CCCOc1cccc(-c2cc(C(=O)NNC(=S)NCC)c3ccccc3n2)c1	-3.0	-3.3	24056*	i	-4.5
CCCCn1c(SCC(=O)NCc2ccco2)nc2ccc(N3CCOCC3)cc2c1=O	-7.2	-2.4	22158*	-12.5	-8.8
O=C(/C=C/c1ccccc1)NCCc1ccccc1	-0.6	4.9	4543	-0.4	-6.0
COc1ccc2oc(=N)c(C(=O)Nc3cccc(C)c3C)cc2c1	-3.4	-7.7	3728	3.1	?
CC1CCCCC1NC(=O)C1CCC(CNc2c(N3CCCCC3)c(=O)c2=O)CC1 (stereo not drawn)	-0.4	-2.3	4296	i	3.3
Cc1ccc(NC(=O)c2noc3c2CCCCC3)cc1	1.4	0.0	22657*	-0.2	-1.4
CCOC(=O)c1sc2cc([N+](=O)[O-])cc(SCC(C)C)c2c1N	31.5*	20.6	20038*	i	18.1
O=S(=O)(Nc1ccc(-c2ccc3nncn3n2)cc1)c1ccccc1Cl	-4.0	-2.3	6080	i	-1.0
Cc1cc(C(=O)COc2cccc(-n3cnnn3)c2)c(C)n1-c1ccccc1	-0.4	-3.2	16603*	5.3	-1.9
CCn1c(=N)n(CC(O)c2ccco2)c2ccccc21 (stereo not drawn)	-10.7	-1.9	28325*	-26.8	-18.7
Cc1ccc(-c2nn(C)c(=O)c3ccccc23)cc1S(=O)(=O)N1CCOCC1	-10.6	-7.3	25828*	0.7	-13.3
Cc1ccc(-n2c(Cn3nc(C(F)(F)F)cc3C)n[nH]c2=S)cc1	?	-4.0	17459*	i	-6.2
Cc1scc(C(=O)N2CCN(S(C)(=O)=O)CC2)c1-c1ccccc1	?	1.2	24362*	-1.0	-1.3
Cn1c(=O)n(Cc2ccccc2)c(=O)c2c1nc1n2CCCN1Cc1ccccc1	-0.6	-2.2	4922	i	-29.0
CC(=O)c1c(C)n(CC(=O)NCc2ccc3c(c2)OCO3)c2ccccc12	-0.1	-3.5	8653	i	-0.2
O=C(COC(=O)c1ccccc1C(=O)c1ccc(Cl)c([N+](=O)[O-])c1)NC1CCCCCC1	-0.6	0.0	23481*	-2.2	-1.4
Cc1ccccc1-c1nc2c3ccccc3nc(=S)n2[nH]1	-2.8	-13.8	3658	i	-21.3
Brc1ccc2c(c1)C(c1ccc(N3CCOCC3)cc1)=NNC(c1cccs1)=N2	2.9	-8.3	19294*	2.0	-1.3
SMILES	BoNT A protease	Anthrax LF prot	Autofluor counter	Vc quorum ag	BoNT F protease
CCOc1cc(N2CCOCC2)c(OCC)cc1NC(=O)C1CC(=O)N(c2ccc(C)cc2)C1 (stereo not drawn)	-3.1	-3.0	8006	i	-3.9
N#CCCn1cc(C(N)=O)c(-c2ccc3ccccc3c2)n1	0.7	18.7	3976	1.3	-28.4
CCNC(=O)n1cc(-n2cncn2)c(-c2ccc(Cl)cc2)n1	0.9	1.6	2026	i	0.6
COC(=O)c1ccc(CSc2ncn[nH]2)o1	?	1.5	20355*	-1.4	-3.2
Cc1ccc(SCCNC(=O)CN(c2ccc3c(c2)OCO3)S(C)(=O)=O)cc1	-0.7	-3.4	2144	i	-1.8
C=CCN=C1S/C(=C\c2ccc(N(C)C)cc2)C(=O)N1CC=C	-3.5	6.4	4979	-0.4	?
Cc1cc(C)n(CC(O)COc2ccccc2)n1 (stereo not drawn)	0.7	0.4	9794	-0.3	8.5
CCOC(=O)C1CCCN(Cc2c(F)cccc2Cl)C1 (stereo not drawn)	1.3	-0.8	20111*	-0.2	1.1
COc1cccc(CNC(=O)N[C@@H](C)C(=O)O)c1	0.6	-6.7	4715	-3.1	1.9
CN(Cc1nc(Cc2ccccc2F)no1)Cc1cccc2ncccc12	0.0	-1.8	2181	i	-4.5
COCCNC(=O)CN1CCC(NC(=O)Nc2ccccc2)CC1	?	1.7	?	.	-6.9
CN(C)S(=O)(=O)N(CC(=O)N(Cc1ccccc1)Cc1ccccc1)c1ccccc1	0.0	1.2	22498*	i	0.5
CCn1c(SCC(=O)Nc2ccc(C)cc2)nnc1-c1ccc(O)cc1	-1.3	-3.3	17034*	i	-4.7
COc1ccc(CNC2CCCCC2C)c(OC)c1 (stereo not drawn)	2.7	-1.1	22181*	i	2.0
COCCNC(=O)CCc1nc2cccnc2n1Cc1ccc(OC)cc1	-1.5	-6.6	4259	i	-7.2
Cc1cccc(NC(=O)CSc2nnc([C@@H](N)Cc3c[nH]c4ccccc34)o2)c1C	-0.8	-4.2	23387*	-6.2	-7.5
Cc1cccc(OCCSc2nnc(-c3ccoc3C)n2C)c1	?	-1.2	20328*	i	-1.3
CC(Sc1nnnn1C)C(=O)Nc1ccccc1 (stereo not drawn)	0.6	-1.0	4532	-0.2	4.9
CSC1=N/C(=C\c2cccnc2)C(=O)N1c1ccccc1	0.4	-0.6	2512	-0.3	-3.3
CCCCCn1nc(-c2ccccc2)c2nc3ccccc3nc21	22.1	23.9	4862	-1.2	16.8
CCCCC(CC)C(=O)NCCc1ccc(S(N)(=O)=O)cc1 (stereo not drawn)	-0.3	-2.1	23826*	-5.9	-1.4
CCNC(=O)CSc1nnc(-c2cccc(S(=O)(=O)N(CC)CC)c2)n1CCc1ccccc1	-0.3	-1.5	20492*	-0.7	-0.4
COc1ccccc1NC(=O)CN1C(=O)C(C)Oc2ccccc21 (stereo not drawn)	0.3	2.3	22685*	i	0.9
COc1ccc(N2C(=O)c3ccccc3NC23C(=O)N(C)c2ccccc23)cc1 (stereo not drawn)	-4.5	-2.4	17048*	-0.8	-3.7
O=C1/C(=C/c2cc([N+](=O)[O-])ccc2Cl)N2CCC1CC2	-0.4	5.4	16507*	i	-1.6
COCCn1c(COc2ccccc2)nnc1SCC(N)=O	?	-5.2	21005*	i	-2.9
Cc1ccc(NC(=O)CCn2cnc3cc(C)c(C)cc32)cc1	-0.1	-4.8	10548	-0.5	2.5
